Rows were chosen to be rich in hits. Some 3.7% of all compounds tested hit in one or more screens of this group.
UGM FP inh: blocks M. tuberculosis UGM enzyme; P9WIQ1; purified UGM, fluorescence polarization probe displacement; inhibition, % at 10 µM; actives 0.06% (n = 320,000); AID 504406; in the data active = inhibition above about 10%, passing the limit was not always enough
Target sequence (P9WIQ1 whole entry, looked up): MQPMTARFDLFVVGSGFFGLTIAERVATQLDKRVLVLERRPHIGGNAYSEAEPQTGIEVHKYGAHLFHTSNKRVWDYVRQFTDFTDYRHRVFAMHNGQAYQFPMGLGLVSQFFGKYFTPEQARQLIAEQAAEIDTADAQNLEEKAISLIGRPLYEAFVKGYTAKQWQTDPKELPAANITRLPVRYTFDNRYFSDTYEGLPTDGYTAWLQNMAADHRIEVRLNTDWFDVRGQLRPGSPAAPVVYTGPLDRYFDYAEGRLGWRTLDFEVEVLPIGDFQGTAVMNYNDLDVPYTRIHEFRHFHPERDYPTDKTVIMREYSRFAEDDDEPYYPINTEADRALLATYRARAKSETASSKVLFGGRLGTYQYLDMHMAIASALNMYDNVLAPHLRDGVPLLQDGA
Mtb FBA inh: inhibits M. tuberculosis FBA enzyme; P9WQA3; purified M. tuberculosis FBA, fluorescence read-out; inhibition, % at 1 µM; actives 2.3% (n = 360,000); AID 588726; in the data active = inhibition above about 27%;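 also: 0% = vehicle and 100% = reference inhibitor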
Mtb bLac sens: beta-lactam sensitization of Mtb H37Rv. M. tuberculosis H37Rv growth with meropenem, percent inhibition. inhibition, % at 25 µM. actives 0.27% (n = 330,000). AID 434955; call rule not given here;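 also: growth measured after seven days incubation then overnight dye step; 0% = bacteria only wells and 100% = bacteria with antibiotic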
Rv3671c protease: inhibitors of M. tuberculosis serine protease Rv3671c. P9WHR9. inhibition, % at 5.96 µM. actives 0.048% (n = 320,000). AID 2606; in the data active = inhibition above about 38%;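 also: extracellular domain of Rv3671c used as enzyme; 0% = enzyme with DMSO and 100% = no enzyme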
FadD28 FP inh: M. tuberculosis FadD28 bisubstrate binding inhibition; FadD28 bisubstrate probe binding, fluorescence polarization; inhibition, % at 12.5 µM; actives 0.22% (n = 360,000); AID 588549; in the data active = inhibition above about 8.5%, passing the limit was not always enough
GDH-TPI inh: counter-screen for M. tuberculosis FBA inhibitors: GDH-TPI coupled enzymes; GDH-TPI coupled enzyme counterscreen, NADH absorbance; inhibition, % at 4.8 µM; actives 1.2% (n = 360,000); AID 588335; in the data active = inhibition above about 30%;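 also: 0% = DMSO wells and 100% = wells lacking the enzyme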
Numbers without * were called inactive; ? = inconclusive; nt = no result shown; + = active, no number.

SMILES	UGM FP inh	Mtb FBA inh	Mtb bLac sens	Rv3671c protease	FadD28 FP inh	GDH-TPI inh
CCn1c(=O)c(-c2ccccc2)c(O)c2ccccc21	0.4	18.7	5.5	3.0	2.1	-4.9
COc1ccc(CCNC(=O)c2cc3c(=O)n4cccc(C)c4nc3n(CC3CCCO3)c2=N)cc1 (configuration not stated)	2.7	20.1	18.3	1.1	-6.4	5.0
COc1ccc(C(=O)Nc2cnc3ccccn3c2=O)cc1	2.3	-1.4	-10.2	5.3	-1.3	49.3*
c1ccc(-c2ncc(-c3ccn[nH]3)s2)cc1	-0.7	138.6*	-1.0	0.7	-1.2	15.5
Nc1nn(-c2ccccc2)nc1C(=O)OCc1ccccc1F	5.7	135.2*	73.0	-13.6	-2.3	3.8
CCCn1c(-c2ccccc2)nc2c(=O)n(C)c(=O)[nH]c21	-1.8	+	-10.6	4.0	-0.7	8.8
NS(=O)(=O)c1ccc(NC(=O)/C=C/c2ccc3c(c2)OCO3)cc1	0.0	22.2	2.1	-21.9	-7.1	36.1*
CCc1cc2c(CN3CCN(C)CC3)cc(=O)oc2cc1O	-0.6	+	5.2	5.4	-1.3	11.0
C/C(=N\Nc1nc(N2CCCCC2)nc(N2CCOCC2)n1)c1ccccc1O	-1.6	-0.1	6.5	-3.1	0.8	2.5
S=c1[nH]cnc2sc(-c3ccccc3)cc12	3.8	-2.8	92.1	-1.3	-0.7	52.4*
COc1ccc(-c2c(-c3cc(OC)cc(OC)c3)n(C)c3ccc(-c4cc(F)cc(OC)c4)cc23)cc1	-2.3	6.2	-6.6	-5.1	-0.8	12.1
Cc1c(NC(=O)c2cc3ccccc3o2)cccc1-n1cnnn1	nt	-4.4	nt	nt	-3.4	-2.7
Cc1ccc(C(=O)NCC(=O)N2CCN(c3ccccc3O)CC2)s1	nt	3.6	nt	nt	-1.8	13.7
O=[N+]([O-])c1ccc(C=NN2CCOCC2)s1	nt	-14.2	nt	nt	1.0	0.4
Cc1ccc(-n2nc3cc(C)c(N)cc3n2)cc1	0.0	15.7	1.6	9.7	-0.4	9.2
CCc1cc(=O)oc2c(C)c(OCC(=O)NCCCn3ccnc3)ccc12	1.9	12.9	0.9	-2.2	-4.7	11.8
CC(C)(O)[C@H](O)COc1c2occc2cc2ccc(=O)oc12	2.8	4.7	-9.2	-3.0	1.5	8.5
COc1ccccc1N1CCN(CC(=O)c2ccc3ccn(C(C)=O)c3c2)CC1	-0.5	7.3	-2.3	0.3	-0.3	7.3
Cc1n[nH]c(=O)n(N=Cc2cccs2)c1=O	nt	-4.9	nt	nt	-4.7	-4.8
C=CCNc1oc(-c2cccs2)nc1C#N	3.6	+	-10.0	1.4	-1.2	28.2
Cc1cccc(-c2c3c(nc4c2c(=O)n(C)c(=O)n4C)-c2ccccc2C3O)c1 (configuration not stated)	-0.5	-0.1	0.1	6.8	-2.9	-1.3
Cc1ccc(-n2nc(C)c3c(C)c(CCC(=O)NC(C)c4ccccc4)c(C)nc32)cc1 (configuration not stated)	-0.7	3.3	-3.2	3.9	-2.4	6.6
C=CCOC(=O)COc1ccc2c(C)c(CC)c(=O)oc2c1	-0.5	64.2*	98.5	-12.3	-1.8	-1.9
CCOc1cccc2cc(-c3csc(NC(=O)CCC(=O)NCCN4CCCCC4C)n3)c(=O)oc12 (configuration not stated)	1.1	-0.3	-2.5	-7.9	0.2	34.1*
O=[N+]([O-])c1cccc(/C=N/Nc2ccccn2)c1	0.4	0.2	-4.4	-0.7	-0.2	21.3
SMILES	UGM FP inh	Mtb FBA inh	Mtb bLac sens	Rv3671c protease	FadD28 FP inh	GDH-TPI inh
O=C(/C=C/c1ccc2c(c1)OCO2)Nc1nc(-c2ccccc2)cs1	-4.5	3.4	-12.0	-103.2	-2.3	45.6*
Cc1cc(OCC(=O)N2CCc3ccccc3C2)c2c(-c3ccccc3)cc(=O)oc2c1	-5.6	-1.7	6.4	-17.0	-1.4	10.4
Cc1onc(-c2ccccc2)c1C(=O)NNC(=S)NC(=O)/C=C/c1cccs1	3.3	-0.2	5.4	19.0	0.2	63.0*
CCOC(=O)c1cc(=O)n2c(nc3ccccc32)[nH]1	1.1	+	18.1	3.2	-4.1	16.2
COc1ccc(/C=C/C(=O)Nc2nc(C)c(C(=O)N(C)C)s2)cc1OC	1.8	2.2	-1.1	0.5	-1.7	34.1*
Cc1ccc(CNC(=O)c2cc3c(=O)n4ccccc4nc3n(CC3CCCO3)c2=N)cc1 (configuration not stated)	-0.4	+	-0.8	-5.6	-2.7	3.4
CC(=O)Nc1ccc(S(=O)(=O)C(C#N)c2nc3ccccc3nc2NCCO)cc1 (configuration not stated)	1.4	+	-12.6	0.7	0.3	22.7
CCOC(=O)c1sc(=S)n(-c2ccccc2)c1C	-0.7	2.5	-18.2	-5.7	-0.8	34.0*
Cn1c(=O)c2cc(NC(=O)CCc3ccccc3)ccc2n1-c1ccccc1F	nt	114.0*	nt	nt	-1.2	12.6
Cc1ccc2[nH]c3c(c2c1)CCCC3NCCO (configuration not stated)	1.5	-6.2	-1.9	3.3	-4.2	-4.9
COc1cc(C(O)c2nc(-c3cccc(NC(C)=O)c3)cs2)ccc1F (configuration not stated)	nt	1.3	nt	nt	-1.9	2.6
CCC1CCC(C(=O)NNC(=O)c2cc(-c3ccco3)[nH]n2)CC1 (configuration not stated)	3.8	-0.2	-9.7	0.3	11.4*	8.2
Cc1ccccc1C(=O)NNC(=O)CCCCC(=O)NNC(=O)c1ccccc1C	2.2	3.1	-19.6	-4.3	-3.0	3.7
CCc1cc(=O)oc2cc(OC(=O)CN3C(=O)NC4(CCCC4)C3=O)ccc12	-0.6	+	55.5	0.7	-1.4	18.9
COC(=O)c1cnc2ccccc2n1	0.5	-1.2	-1.2	-1.8	-2.4	3.0
CCCCNC(=O)C1(C)CCCCN1Cc1ccccc1-c1ccccc1 (configuration not stated)	nt	1.5	nt	nt	-2.4	16.8
O=C(CCC(=O)Nc1ccc(F)cc1)N/N=C/c1ccc(O)cc1O	-2.8	5.0	0.6	16.1	-1.4	26.5
CC(=O)C1C2c3ccccc3OC1(C)N=c1s/c(=C/c3cnn(C)c3)c(=O)n12 (configuration not stated)	1.3	-4.0	-10.1	-0.4	-0.9	38.0*
CCCCCCN1C[C@@H](n2cc(COC(=O)c3ccccc3)nn2)[C@H](O)C[C@@H]1c1ccc(Cl)cc1	nt	-0.9	nt	nt	0.3	5.2
O=S(=O)(Cc1ccccc1)Nc1ccccc1	-1.1	-1.0	3.3	-3.2	-3.9	5.1
COc1ccc(C(=O)N/N=C/c2ccccn2)cc1	nt	1.9	nt	nt	1.0	-1.8
CCOC(=O)c1ccc(NC(=S)NNC(=O)C2(C)CC2(Cl)Cl)cc1 (configuration not stated)	1.9	-3.0	7.8	-5.5	15.1*	11.6
Cc1ccc(-c2csc(NC(=S)NC(=O)/C=C/c3ccco3)n2)cc1	0.9	5.2	2.9	-31.9	-1.0	3.0
COCC(=O)/C=C1\Sc2ccccc2N1C	-1.6	-6.1	1.2	-12.2	?	36.6*
Cc1ccc(/C=N/NC(=O)c2ccc3ccccc3c2)s1	2.2	-0.7	62.0	8.1	-2.4	32.1*
O=C(CS(=O)(=O)Cc1ccccc1)Nc1ccc(S(=O)(=O)N2CCCCCC2)cc1	-1.3	-3.8	4.3	-27.8	23.6*	-5.6
CCOC(=O)c1nn(-c2ccc(C)c(C)c2)cc1O	0.4	2.5	98.3	-0.2	-0.7	15.7
Nc1c(-c2ccc3c(c2)OCCO3)oc2ccccc2c1=O	2.8	+	2.8	-10.2	nt	-2.2

Screens: PubChem, several laboratories
